Results published in PubChem BioAssay (NCATS).
Records with an inconclusive call do not appear. Where a call stands in place of a potency, no number is given. The source made the active and inactive calls. Unless noted, calls come from the whole dose curve; as a rule, active = well fitted curve in the direction sought with a large enough effect; inconclusive = small, poorly fitted or top-dose-only effect, or another doubt; inactive = no such curve, though single readings can be large; an effect the other way counts as inactive or inconclusive.

What was measured:
[1] = target: Lysosomal acid glucosylceramidase (Homo sapiens) (UniProt P04062); test: Glucocerebrosidase-p2 (AID 348; in the data active = potency below about 10 µM; note: potency is the fitted concentration of half-maximal effect); details: purified GBA, blue fluorogenic substrate, 40 min
Sequence of Lysosomal acid glucosylceramidase (Homo sapiens) (P04062 whole entry, looked up): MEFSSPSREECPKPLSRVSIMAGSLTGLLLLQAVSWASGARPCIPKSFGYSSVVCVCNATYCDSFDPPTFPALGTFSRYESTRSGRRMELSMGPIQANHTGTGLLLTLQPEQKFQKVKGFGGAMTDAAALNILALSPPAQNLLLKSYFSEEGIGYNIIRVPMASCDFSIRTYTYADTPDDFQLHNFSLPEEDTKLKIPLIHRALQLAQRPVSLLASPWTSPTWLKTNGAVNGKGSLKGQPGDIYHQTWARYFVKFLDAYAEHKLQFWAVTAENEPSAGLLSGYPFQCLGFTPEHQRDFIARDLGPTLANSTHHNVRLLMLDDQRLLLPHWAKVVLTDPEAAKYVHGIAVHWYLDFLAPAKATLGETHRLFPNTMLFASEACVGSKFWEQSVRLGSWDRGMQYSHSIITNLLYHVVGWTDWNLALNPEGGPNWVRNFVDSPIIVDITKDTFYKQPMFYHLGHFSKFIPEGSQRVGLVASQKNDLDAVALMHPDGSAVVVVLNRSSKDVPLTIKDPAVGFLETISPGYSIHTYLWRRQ
Outline: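 Compounds titrated from 0.6 nM upwards against 0.2 nM enzyme in pH 5.9 citric acid/KH2PO4, taurocholate, tween-20; blue fluorogenic substrate 80 uM, 40 min room temperature, stopped and read Ex 365/Em 440 for AC50.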

[2] = AP1 Signaling Pathway (AID 357; active = well fitted curve in either direction with a large enough effect, not every such curve was filed as active;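 note: ME-180 reporter cells stimulated with EGF at its EC50 level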); details: ME-180 AP-1-bla reporter, EGF-induced, beta-lactamase ratio, 5 h; at 7.69 µM (top of the series) unless noted
Outline: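 Beta-lactamase reporter under AP-1 response element, ME-180 background. Stimulus: EC50 EGF. Compound exposure 5 h, 37 °C. Detection: CCF4, 2.5 h RT, 460/530 nm. Values: AC50 from titration.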

[3] = target: Cytochrome P450 1A2 (Homo sapiens) (UniProt P05177); test: p450-cyp1a2 (AID 410; calls by dose curve; note: potency is the fitted concentration of half-maximal effect)
Sequence of Cytochrome P450 1A2 (Homo sapiens) (P05177 whole entry, looked up): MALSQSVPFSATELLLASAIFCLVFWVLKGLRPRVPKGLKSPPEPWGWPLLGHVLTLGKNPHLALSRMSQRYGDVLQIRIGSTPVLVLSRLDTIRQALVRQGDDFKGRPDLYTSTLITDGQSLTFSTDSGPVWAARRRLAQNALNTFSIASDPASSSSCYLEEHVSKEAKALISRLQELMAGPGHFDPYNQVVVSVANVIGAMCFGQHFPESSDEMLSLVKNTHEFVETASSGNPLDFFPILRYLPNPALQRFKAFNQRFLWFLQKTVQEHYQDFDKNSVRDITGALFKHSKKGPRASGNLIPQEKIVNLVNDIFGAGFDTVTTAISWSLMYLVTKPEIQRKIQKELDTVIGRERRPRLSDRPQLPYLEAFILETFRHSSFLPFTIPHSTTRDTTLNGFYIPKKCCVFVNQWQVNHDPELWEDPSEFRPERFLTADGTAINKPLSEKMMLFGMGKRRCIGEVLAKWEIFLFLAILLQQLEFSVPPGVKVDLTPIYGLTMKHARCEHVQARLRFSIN
Outline: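 Luminescent readout of luciferin formed from Luciferin-ME by human CYP1A2; data normalized against complete inhibition by 57 uM furafylline. Enzyme 20nM, substrate 100uM at Km, 100mM KPO4 buffer, 60 min reaction at room temperature.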

[4] = Stat Signaling Pathway (AID 446; active = well fitted curve in either direction with a large enough effect, not every such curve was filed as active;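 note: ME-180 cervical cancer cells given 40 pM IL-6 alongside compound; SIE-controlled beta-lactamase reporter measured as 460/530 nm FRET emission ratio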); details: ME-180 (cervical carcinoma) SIE beta-lactamase reporter, IL-6 stimulated, 5 h; at 7.69 µM (top of the series) unless noted
Outline: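 IL-6/STAT signaling read in ME-180 cells via an SIE beta-lactamase reporter. Stimulus was 40 pM IL-6 (its AC50) for 5 hrs, so both activation and inhibition register.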

[5] = target: Glucocorticoid receptor (Homo sapiens) (UniProt P04150); test: GR-GFP Redistribution (AID 450;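 active = compounds whose dose series gives a full or clear partial fitted curve of increased nuclear translocation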; note: potency is the fitted concentration of half-maximal effect); details: U2OS GR-GFP nuclear translocation, laser cytometry, 2 h
Sequence of Glucocorticoid receptor (Homo sapiens) (P04150 whole entry, looked up, the tested form may be a part): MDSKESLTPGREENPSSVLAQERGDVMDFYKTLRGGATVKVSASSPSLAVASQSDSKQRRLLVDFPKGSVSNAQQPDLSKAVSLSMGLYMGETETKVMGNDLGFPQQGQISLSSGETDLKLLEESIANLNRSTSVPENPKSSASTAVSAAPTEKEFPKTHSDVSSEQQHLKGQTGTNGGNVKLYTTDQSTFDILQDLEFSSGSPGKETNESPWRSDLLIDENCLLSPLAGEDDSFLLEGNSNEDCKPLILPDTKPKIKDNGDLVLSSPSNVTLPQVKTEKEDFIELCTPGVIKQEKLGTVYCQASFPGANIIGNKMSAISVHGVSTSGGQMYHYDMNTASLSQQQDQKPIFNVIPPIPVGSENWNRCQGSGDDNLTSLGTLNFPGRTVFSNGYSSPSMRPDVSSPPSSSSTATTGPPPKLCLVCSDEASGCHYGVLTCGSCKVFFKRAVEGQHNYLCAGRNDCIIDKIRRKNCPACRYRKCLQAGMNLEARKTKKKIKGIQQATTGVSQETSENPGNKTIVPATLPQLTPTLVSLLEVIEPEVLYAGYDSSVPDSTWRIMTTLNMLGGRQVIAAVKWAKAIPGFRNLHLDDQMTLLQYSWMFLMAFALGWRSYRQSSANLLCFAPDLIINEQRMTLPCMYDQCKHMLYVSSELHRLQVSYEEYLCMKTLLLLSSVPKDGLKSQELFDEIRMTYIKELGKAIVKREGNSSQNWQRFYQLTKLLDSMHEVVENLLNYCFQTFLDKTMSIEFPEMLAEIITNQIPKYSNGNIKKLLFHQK

[6] = target: Glucocorticoid receptor (Homo sapiens) (UniProt P04150); test: GR-EFC Redistribution (AID 451; calls by dose curve; note: potency is the fitted concentration of half-maximal effect); details: CHO-K1 GR-EFC translocation, beta-gal luminescence, 2 h
Outline: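 CHO-K1 cells stably expressing nuclear-localized β-gal enzyme acceptor and GR fused C-terminally to the enzyme donor fragment; ligand-driven nuclear translocation restores β-gal by complementation. Compounds titrated up to 46 uM final, 2 h at 37 °C; luminescence read.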

[7] = target: Cytochrome P450 3A4 (Homo sapiens) (UniProt P08684); test: qHTS Assay for Activators of Cytochrome P450 3A4 (AID 885); note: nearly all actives have a fitted effect of over 65% in size
Sequence of Cytochrome P450 3A4 (Homo sapiens) (P08684 whole entry, looked up): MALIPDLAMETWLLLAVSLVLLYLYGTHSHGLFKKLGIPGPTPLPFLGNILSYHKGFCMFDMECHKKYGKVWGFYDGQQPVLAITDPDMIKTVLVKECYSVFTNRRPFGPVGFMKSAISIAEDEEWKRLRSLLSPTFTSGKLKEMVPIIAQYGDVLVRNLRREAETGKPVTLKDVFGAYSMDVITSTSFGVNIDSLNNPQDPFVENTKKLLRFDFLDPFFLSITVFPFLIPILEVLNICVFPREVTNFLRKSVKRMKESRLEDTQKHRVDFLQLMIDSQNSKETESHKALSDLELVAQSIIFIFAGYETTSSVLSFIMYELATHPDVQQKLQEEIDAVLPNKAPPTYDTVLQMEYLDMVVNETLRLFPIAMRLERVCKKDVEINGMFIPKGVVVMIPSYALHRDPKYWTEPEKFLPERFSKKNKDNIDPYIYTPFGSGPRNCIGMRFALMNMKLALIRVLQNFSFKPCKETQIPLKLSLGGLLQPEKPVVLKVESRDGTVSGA
Outline: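 Quantitative HTS format: compounds preincubated with 20nM human CYP3A4 and Luciferin-PPXE substrate at KM, reaction started by NADPH regeneration, stopped after 60 min, luciferase luminescence read 20 min later.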

[8] = Confirmation and Secondary Assay for Modulators of Hemoglobin Beta Chain Splicing at IVS2 654 locus (AID 910);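 note: per-well total GFP intensity by laser scanning cytometry after 2-day treatment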
Outline: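 HeLa cells stably carrying EGFP interrupted by mutant beta-globin IVS2-654 intron (CMV-driven) were treated with compound for 2 days at 37C; corrected splicing was scored as total peak GFP intensity per well (488 nm excitation, 500-520 nm emission).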

[9] = Confirmation and Secondary Assay for Modulators of Hemoglobin Beta Chain Splicing at IVS2 705 locus (AID 930);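 note: HeLa cells stably expressing the EGFP-705 splicing reporter; GFP fluorescence per well restored by corrected splicing of the IVS2-705 intron in EGFP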
Outline: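 Stable HeLa line with EGFP disrupted by mutant beta-globin intron 2 (705). Overnight attachment, then 2 days of compound at 37C, 5% CO2. Signal: peak GFP intensity summed over objects 5-250 µm.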

[10] = qHTS Assay for Lipid Storage Modulators (AID 1519; calls by dose curve); details: Drosophila S3 cells, BODIPY lipid droplet/cell ratio, laser cytometry, cells loaded with oleic acid; for activity change, negative = inhibition: at 57.5 µM (top of the series)
Outline: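 Cells seeded at 5,000 per well were treated with compounds over a concentration series and loaded with oleic acid (400 uM, as added). Lipid droplet fluorescence (488 nm excitation, 500-530 nm channel) was read by laser-scanning cytometry and normalized to 20 uM Triacsin C.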

[11] = target: Rap guanine nucleotide exchange factor 3 (Homo sapiens) (UniProt O95398); test: Confirmatory qHTS for antagonist of cAMP-regulated guanine nucleotide exchange factor 3 (EPAC1) (AID 1645880); note: nearly all actives have a fitted effect of over 55% in size
Sequence of Rap guanine nucleotide exchange factor 3 (Homo sapiens) (O95398 whole entry, looked up): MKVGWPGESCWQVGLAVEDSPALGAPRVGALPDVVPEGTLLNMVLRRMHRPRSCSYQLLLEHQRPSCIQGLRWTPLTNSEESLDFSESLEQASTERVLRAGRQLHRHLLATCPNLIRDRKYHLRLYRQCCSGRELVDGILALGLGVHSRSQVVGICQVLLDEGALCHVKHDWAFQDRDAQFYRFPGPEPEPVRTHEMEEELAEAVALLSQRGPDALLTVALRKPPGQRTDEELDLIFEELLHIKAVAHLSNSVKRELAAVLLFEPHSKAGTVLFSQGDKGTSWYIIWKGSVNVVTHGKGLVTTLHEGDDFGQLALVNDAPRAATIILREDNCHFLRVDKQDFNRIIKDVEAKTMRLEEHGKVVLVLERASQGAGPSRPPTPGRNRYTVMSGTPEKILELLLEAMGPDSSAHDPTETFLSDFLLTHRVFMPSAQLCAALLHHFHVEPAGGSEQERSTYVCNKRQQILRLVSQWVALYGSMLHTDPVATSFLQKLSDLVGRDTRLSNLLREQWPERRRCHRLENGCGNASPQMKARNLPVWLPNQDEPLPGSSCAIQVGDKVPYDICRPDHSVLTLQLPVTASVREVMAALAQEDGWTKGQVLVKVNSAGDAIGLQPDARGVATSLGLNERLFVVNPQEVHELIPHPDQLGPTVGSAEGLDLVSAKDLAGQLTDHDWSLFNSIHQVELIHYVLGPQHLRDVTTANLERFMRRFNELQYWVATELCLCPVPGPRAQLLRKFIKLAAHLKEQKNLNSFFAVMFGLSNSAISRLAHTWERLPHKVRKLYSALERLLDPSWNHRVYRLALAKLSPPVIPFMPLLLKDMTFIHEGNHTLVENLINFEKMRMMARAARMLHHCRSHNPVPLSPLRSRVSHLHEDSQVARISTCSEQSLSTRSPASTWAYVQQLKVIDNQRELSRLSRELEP
Outline: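 Nucleotide exchange uses 100 nM EPAC1, 250 nM RAP1B-BODIPY-GDP and 50 uM GDP, with compounds in a concentration-titration series. After 5 min at room temperature, fluorescence (480 nm ex/540 nm em) is read every 5 min for 30 min. Data are normalized to control ATA and DMSO.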

[12] = target: Rap guanine nucleotide exchange factor 3 (Homo sapiens) (UniProt O95398); test: Confirmatory qHTS for agonist of cAMP-regulated guanine nucleotide exchange factor 3 (EPAC1) (AID 1645881);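 note: EPAC1 catalysed release of BODIPY-GDP from Rap1B seen as fluorescence loss; nearly all actives have a fitted effect of over 75% in size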
[13] = target: Rap guanine nucleotide exchange factor 4 (Homo sapiens) (UniProt Q8WZA2); test: Confirmatory qHTS for agonist of cAMP-regulated guanine nucleotide exchange factor 4 (EPAC2) (AID 1645884);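 note: nucleotide exchange releases bodipy-GDP from Rap1 and this lowers its fluorescence; nearly all actives have a fitted effect of over 65% in size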
Sequence of Rap guanine nucleotide exchange factor 4 (Homo sapiens) (Q8WZA2 whole entry, looked up): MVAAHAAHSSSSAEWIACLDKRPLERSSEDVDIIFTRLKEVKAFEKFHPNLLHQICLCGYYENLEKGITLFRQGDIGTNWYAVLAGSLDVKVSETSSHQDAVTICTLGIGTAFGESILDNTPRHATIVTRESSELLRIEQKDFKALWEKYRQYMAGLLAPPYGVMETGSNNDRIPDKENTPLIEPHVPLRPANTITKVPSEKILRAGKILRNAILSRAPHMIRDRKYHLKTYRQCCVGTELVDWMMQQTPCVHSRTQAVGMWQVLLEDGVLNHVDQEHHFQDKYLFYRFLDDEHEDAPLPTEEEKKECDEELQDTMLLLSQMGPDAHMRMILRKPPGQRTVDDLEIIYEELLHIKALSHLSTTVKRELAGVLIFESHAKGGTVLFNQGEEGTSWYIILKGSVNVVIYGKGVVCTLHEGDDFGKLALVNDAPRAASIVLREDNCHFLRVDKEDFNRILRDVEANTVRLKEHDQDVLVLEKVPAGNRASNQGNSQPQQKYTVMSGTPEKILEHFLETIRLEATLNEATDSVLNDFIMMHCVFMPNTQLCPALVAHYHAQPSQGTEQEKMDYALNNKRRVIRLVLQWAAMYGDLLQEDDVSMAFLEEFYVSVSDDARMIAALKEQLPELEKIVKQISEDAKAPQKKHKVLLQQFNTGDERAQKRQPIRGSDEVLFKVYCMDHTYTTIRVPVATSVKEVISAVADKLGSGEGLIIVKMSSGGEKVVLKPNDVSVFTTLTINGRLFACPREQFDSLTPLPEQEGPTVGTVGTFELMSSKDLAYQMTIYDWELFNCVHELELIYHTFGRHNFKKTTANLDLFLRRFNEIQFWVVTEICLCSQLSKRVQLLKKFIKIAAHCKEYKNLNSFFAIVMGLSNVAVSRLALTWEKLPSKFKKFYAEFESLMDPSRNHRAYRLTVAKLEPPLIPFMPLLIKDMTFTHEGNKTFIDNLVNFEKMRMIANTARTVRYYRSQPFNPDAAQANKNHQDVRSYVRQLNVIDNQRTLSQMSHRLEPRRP

[14] = target: Rap guanine nucleotide exchange factor 4 (Homo sapiens) (UniProt Q8WZA2); test: Confirmatory qHTS for antagonist of cAMP-regulated guanine nucleotide exchange factor 4 (EPAC2) (AID 1645885); note: nearly all actives have a fitted effect of over 25% in size; note: potency is the fitted concentration of half-maximal effect
[15] = NFAT Signaling Pathway (AID 444; active = well fitted curve in either direction with a large enough effect, not every such curve was filed as active;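 note: carbachol stimulus at about its EC50 of 1 µM final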); details: Jurkat NFAT-bla M1, carbachol, beta-lactamase ratio, 5 h; at 7.69 µM (top of the series) unless noted
Outline: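 Jurkat cells carrying an NFAT-driven β-lactamase reporter and co-transfected muscarinic M1 receptor were treated with compound plus carbachol (1 uM final, an EC50 level) for 5 h at 37 °C. CCF4 loading followed for 1 h at RT; 460/530 nm ratio gave %activity.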

[16] = target: Mitogen-activated protein kinase 10 (Mus musculus) (UniProt Q61831); test: JNK3 AlphaScreen Assay (AID 530; active = well fitted curve in either direction with a large enough effect, not every such curve was filed as active;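 note: kinase came from lysate of stimulated human HepG2 cells; signal reports phosphorylation of biotinylated GST-cJun 1-79 at Ser73 with 10 µM ATP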)
Outline: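 Inhibitors reduce antibody binding to phosphorylated biotin-cJun, lowering AlphaScreen luminescence. Lysates from HepG2 cells pre-activated by IL-1beta plus TNF-alpha supplied JNK3; compounds were titrated.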

[17] = target: Cytochrome P450 3A4 (Homo sapiens) (UniProt P08684); test: qHTS Assay for Inhibitors and Substrates of Cytochrome P450 3A4 (AID 884); note: nearly all actives have a fitted effect of over 50% in size; note: potency is the fitted concentration of half-maximal effect
Outline: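 20 nM human CYP3A4 with 25 uM Luciferin-PPXE (at KM) in 200 mM KPO4, preincubated 10 min with compound; NADPH regeneration started a 60 min RT reaction. Luciferin detected by luminescence, normalized to 57 uM ketoconazole as full inhibition.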

[18] = target: 3',5'-cyclic-AMP phosphodiesterase 4B (Homo sapiens) (UniProt Q07343); test: qHTS Assay for Inhibitors of PDE-IV (AID 607; active = well fitted activation curve with a large enough effect in the main read-out, with a control signal flat, not every such curve was filed as active)
Sequence of 3',5'-cyclic-AMP phosphodiesterase 4B (Homo sapiens) (Q07343 whole entry, looked up): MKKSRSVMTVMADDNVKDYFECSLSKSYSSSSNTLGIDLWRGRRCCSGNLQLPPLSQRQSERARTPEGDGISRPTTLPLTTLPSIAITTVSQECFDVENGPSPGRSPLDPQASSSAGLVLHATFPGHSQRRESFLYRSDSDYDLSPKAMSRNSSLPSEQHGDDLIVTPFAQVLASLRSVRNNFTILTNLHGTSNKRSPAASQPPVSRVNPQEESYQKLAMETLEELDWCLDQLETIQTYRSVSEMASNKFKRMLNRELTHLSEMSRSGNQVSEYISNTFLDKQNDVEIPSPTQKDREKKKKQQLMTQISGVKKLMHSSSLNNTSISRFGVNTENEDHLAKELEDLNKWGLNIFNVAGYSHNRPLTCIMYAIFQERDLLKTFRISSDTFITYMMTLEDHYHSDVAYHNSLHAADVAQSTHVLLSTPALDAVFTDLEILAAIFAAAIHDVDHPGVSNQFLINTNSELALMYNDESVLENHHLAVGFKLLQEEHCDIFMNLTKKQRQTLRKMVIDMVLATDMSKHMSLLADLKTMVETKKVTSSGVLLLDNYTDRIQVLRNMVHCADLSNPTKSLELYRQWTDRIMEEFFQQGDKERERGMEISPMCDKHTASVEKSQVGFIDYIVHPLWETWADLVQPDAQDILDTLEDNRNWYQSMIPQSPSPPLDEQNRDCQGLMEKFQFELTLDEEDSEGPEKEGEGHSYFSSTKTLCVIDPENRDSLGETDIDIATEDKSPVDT
Outline: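 Live HEK293 cells with a modified cyclic nucleotide-gated (CNG) channel report intracellular cAMP via membrane-potential dye fluorescence (ex 535/em 590 nm). Endogenous PDE-IV was targeted. Compounds were tested at up to 22.9 uM final; RO 20-1724 100 uM served as control.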

[19] = target: Ubiquitin carboxyl-terminal hydrolase 1 (Homo sapiens) (UniProt O94782); test: Inhibitors of USP1/UAF1: Pilot qHTS (AID 504865); note: nearly all actives have a fitted effect of over 35% in size; note: potency is the fitted concentration of half-maximal effect;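 for activity change, negative = inhibition: rhodamine fluorescence freed from ubiquitin-rhodamine substrate followed over time; top concentration of the series differs between compounds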
Outline: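 Enzyme-free wells gave the negative control, while test wells held 1nM USP1/UAF1 preincubated with compound for 15 min at room temperature. Ub-Rho at 150nM final started the reaction, and fluorescence at 480/540 nm was recorded kinetically.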

[20] = measured here: cell count channel max response
[21] = measured here: lipid channel max response

CN(Cc1ccco1)c1nc(-c2cccc(C#N)c2)nc2ccccc12
Potency [1]: > 11.4 µM (inactive)
activity change, negative = inhibition [2]: 6.74% (inactive)
Potency [3]: 0.1 µM (active)
activity, negative = inhibition [4]: 12.3% (inactive)
Potency [5]: > 46 µM (inactive)
Potency [6]: > 46 µM (inactive)
Potency [7]: inactive
Potency [8]: inactive
outcome [9]: inactive
activity change, negative = inhibition [10]: 10.1% (inactive)
max response [10, 20]: 1.16%
max response [10, 21]: 12.8%
Potency [11]: inactive
Potency [12]: inactive
Potency [13]: inactive
Potency [14]: inactive

COc1cccc(-c2cncnc2NCc2ccc(OC)cc2OC)c1
Potency [1]: > 11.4 µM (inactive)
activity change, negative = inhibition [2]: -7.15% (inactive)
Potency [3]: 3.98 µM (active)
activity change, negative = inhibition [15]: -10.1% (inactive)
activity, negative = inhibition [4]: -6.14% (inactive)
Potency [5]: > 46 µM (inactive)
Potency [6]: > 46 µM (inactive)
Potency [16]: inactive
Potency [17]: 0.501 µM (active)
Potency [7]: inactive
Potency [8]: inactive
outcome [9]: inactive
activity change, negative = inhibition [10]: 7.71% (inactive)
max response [10, 20]: 3.12%
max response [10, 21]: 8.96%
Potency [12]: inactive
Potency [13]: inactive
Potency [14]: 44.1 µM (active)

CC(=O)Oc1ccc2c(c1)CCC1C2CC[C@]2(C)C(OC(C)=O)CCC12 (some centres undefined)
Potency [8]: inactive
outcome [9]: inactive
activity change, negative = inhibition [10]: -2.53% (inactive)
max response [10, 20]: 4%
max response [10, 21]: 4.34%
Potency [11]: inactive
Potency [12]: inactive
Potency [13]: inactive
Potency [14]: inactive

COc1cc(-c2coc3cc(OCc4ccccc4)c(OC)c(O)c3c2=O)cc(O)c1OC
Potency [7]: inactive
Potency [8]: inactive
outcome [9]: inactive
activity change, negative = inhibition [10]: -4.72% (inactive)
max response [10, 20]: -3.67%
max response [10, 21]: -4.66%
Potency [11]: inactive
Potency [12]: inactive
Potency [13]: inactive
Potency [14]: inactive

O=C(c1cccc(F)c1)N1CCC[C@@]2(CCN(C(c3ccccc3)c3ccccc3)C2)C1
Potency [1]: > 11.4 µM (inactive)
activity change, negative = inhibition [2]: 28.8% (inactive)
Potency [3]: inactive
activity change, negative = inhibition [15]: 0.838% (inactive)
activity, negative = inhibition [4]: 12.6% (inactive)
Potency [6]: > 46 µM (inactive)
Potency [16]: inactive
Potency [18]: inactive
Potency [17]: 3.98 µM (active)
Potency [7]: inactive
activity change, negative = inhibition [10]: -11.6% (inactive)
max response [10, 20]: 5.27%
max response [10, 21]: -12.6%
Potency [11]: inactive
Potency [12]: inactive
Potency [13]: inactive
Potency [14]: inactive

COC(=O)c1c(OC)cc2c(c1C)Oc1c(Cl)c(OC(C)=O)c(Cl)c(C)c1C(=O)O2
Potency [17]: 15.8 µM (active)
Potency [7]: inactive
Potency [8]: inactive
outcome [9]: inactive
activity change, negative = inhibition [10]: 5.48% (inactive)
max response [10, 20]: 2.97%
max response [10, 21]: 13%
Potency [11]: inactive
Potency [12]: inactive
Potency [13]: inactive
Potency [14]: 11.1 µM (active)

C=CC(C1=CC(=O)C(OC)=CC1=O)c1ccccc1 (centres undefined)
Potency [17]: 20 µM (active)
Potency [7]: inactive
Potency [8]: inactive
outcome [9]: inactive
activity change, negative = inhibition [10]: -14.6% (inactive)
max response [10, 20]: -0.41%
max response [10, 21]: -12.3%
Potency [19]: 56.2 µM (active)
Potency [12]: inactive
Potency [13]: inactive
Potency [14]: 31.2 µM (active)

COC(=O)CCCOc1ccc(Cl)cc1Cl
Potency [17]: inactive
Potency [8]: inactive
outcome [9]: inactive
activity change, negative = inhibition [10]: 5.51% (inactive)
max response [10, 20]: 14%
max response [10, 21]: 23%
Potency [19]: inactive
Potency [11]: inactive
Potency [12]: inactive
Potency [13]: inactive

COc1c(-c2ccc(O)c(O)c2)oc2cc(O)cc(O)c2c1=O
Potency [5]: > 46 µM (inactive)
Potency [6]: > 46 µM (inactive)
Potency [18]: inactive
Potency [17]: inactive
activity change, negative = inhibition [10]: 0.206% (inactive)
max response [10, 20]: -16.5%
max response [10, 21]: -17.7%
Potency [12]: inactive
Potency [13]: inactive
Potency [14]: inactive

COc1cc(C/C=C/c2ccccc2)c(OC)cc1O
Potency [7]: inactive
Potency [8]: inactive
outcome [9]: inactive
activity change, negative = inhibition [10]: 1.85% (inactive)
max response [10, 20]: 4.35%
max response [10, 21]: 7.15%
Potency [19]: inactive
Potency [11]: inactive
Potency [12]: inactive
Potency [13]: inactive
Potency [14]: inactive

COc1cccc(-c2nc(Nc3ccncc3)c3ccccc3n2)c1
Potency [1]: 2.53 µM (active)
activity change, negative = inhibition [2]: -6.31% (inactive)
Potency [3]: 0.794 µM (active)
activity, negative = inhibition [4]: -15.1% (inactive)
Potency [5]: > 46 µM (inactive)
Potency [6]: > 46 µM (inactive)
Potency [16]: inactive
Potency [18]: inactive
Potency [7]: inactive
Potency [8]: inactive
outcome [9]: inactive
activity change, negative = inhibition [10]: -7.83% (inactive)
max response [10, 20]: -14.4%
max response [10, 21]: -19.7%
Potency [19]: 39.8 µM (active)
Potency [11]: inactive
Potency [14]: inactive

O=c1c(O)c(-c2ccc(O)c(O)c2)oc2c(OC3OC(CO)C(O)C(O)C3O)c(O)cc(O)c12 (centres undefined)
Potency [7]: inactive
Potency [8]: inactive
outcome [9]: inactive
activity change, negative = inhibition [10]: 0.918% (inactive)
max response [10, 20]: -2.75%
max response [10, 21]: 7.27%
Potency [19]: inactive
Potency [11]: inactive
Potency [12]: inactive
Potency [13]: inactive
Potency [14]: inactive

Cc1ccccc1-c1ccc2ncnc(N(C)Cc3ccco3)c2c1
Potency [1]: > 11.4 µM (inactive)
activity change, negative = inhibition [2]: -8.93% (inactive)
activity change, negative = inhibition [15]: -28.4% (inactive)
activity, negative = inhibition [4]: -13.4% (inactive)
Potency [5]: > 46 µM (inactive)
Potency [6]: > 46 µM (inactive)
Potency [16]: inactive
activity change, negative = inhibition [10]: 2.17% (inactive)
max response [10, 20]: 20.6%
max response [10, 21]: 23.2%
Potency [19]: inactive
Potency [12]: inactive
Potency [13]: inactive
Potency [14]: 31.2 µM (active)

O=C(O)c1cc(O)c2c(c1)C(=O)c1cc(O)cc(O)c1C2=O
Potency [7]: inactive
Potency [8]: inactive
activity change, negative = inhibition [10]: 8.22% (inactive)
max response [10, 20]: 22.4%
max response [10, 21]: 36.4%
Potency [19]: 56.2 µM (active)
Potency [12]: inactive
Potency [13]: inactive
Potency [14]: inactive
